According to PubChem BioAssay AID626 (Vanderbilt High Throughput Screening Facility, 2007):
Screen size: about 64,000 compounds; about 1,900 (3%) were called active. This excerpt belongs to a sample that is enriched for actives. A number with no mark means an inactive call.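 How the source made its calls: active means fluorescence rise, raw or as B-score row- and column-corrected plate score, outside the 99.7% band of its plate's samples, either direction; inactive means the rest.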

test system: Muscarinic acetylcholine receptor M1; experiment: M1 muscarinic receptor agonists, primary screen, CHO-M1 cells, Fluo-4 calcium, agonist mode (AID 626); conditions: Fluo-4 calcium fluorescence, at 10 µM, active compounds read high

Structure (SMILES) | B-score
Cn1c(=O)c(=O)n(C)c2cc(S(=O)(=O)NCCc3ccccc3)ccc21 | 0.704
Cc1ccc(Cc2nc(-c3cccc(C)c3)no2)cc1 | -0.177
CCCN(CCC)CCNC(=O)c1cc2c(C)nc3ccccc3c2o1 | -0.845
O=C(Nc1ccccc1N1CCN(C(=O)c2ccccc2)CC1)c1ccc2c(c1)OCO2 | 2.96 (active)
CCn1c(CNc2ccc(OC)cc2)nnc1SCC(=O)c1ccc(OC)cc1 | 0.245
CN1CCC2(CC1)NC(=O)NC2=O | -0.874
Cc1ccc(-c2c3c(=O)n(C)c(=O)n(C)c3cn2-c2ccccc2O)cc1 | 0.252
COc1ccccc1NC(=O)CSc1nnc(-c2ccoc2C)n1CCc1ccccc1 | 0.464
COCCNC(=O)C(c1ccc(C)o1)N(Cc1cccs1)C(=O)c1snc(C(N)=O)c1N (centres undefined) | 2.74 (active)
O=C(COc1ccccc1)NCc1ccc2c(c1)OCO2 | 0.038
CCc1ccc(N(CC)c2ncnc3nc[nH]c23)cc1 | 0.205
O=C(O)c1ccc(COCC(F)(F)F)cc1 | 3 (active)
COc1ccccc1N1CCN(C(=O)c2cc(-c3ccc(Br)cc3)on2)CC1 | -0.734
Cc1cc(=O)cc(C)[nH]1 | -0.0108
O=C(NCCSc1ccccc1)c1ccco1 | 0.47
CCCC(=O)NC(C)C(c1cccs1)N1CCN(c2ccccc2)CC1 (centres undefined) | -0.223
O=C1NC(Nc2nc3ccccc3s2)(C(F)(F)F)C(=O)N1C1CCCCC1 (centres undefined) | -0.752
COc1ncnc2c1N=C1CC(C)(C)CC(N)=C1S2 | 39.7 (active)
CCn1c(NCCc2ccc(OC)c(OC)c2)nc2c1c(=O)n(C)c(=O)n2C | 3.33 (active)
CCOc1ccc(NC(=O)Nc2cc(C)on2)cc1 | -2.11
COc1ccc(Cn2nnc3c(=O)[nH]c(C4CCN(C(=O)c5ccccc5Cl)CC4)nc32)cc1 | -0.0421
CCOC(=O)N1CCN(Cc2oc(CO)cc(=O)c2O)CC1 | 0.262

Structure (SMILES) | B-score
CCOCCCNC(=O)Cc1cc(=O)[nH]c(=O)[nH]1 | -0.622
O=S(=O)(N1CCOCC1)N1CCN(c2ccccc2F)CC1 | 0.0546
CCN=C1SC(CC(=O)Nc2ccc(C)cc2)C(=O)N1CC (centres undefined) | 5.15 (active)
COc1ccccc1Nc1nc(N)nc(CN(C)C2CCCCC2)n1 | 0.169
NS(=O)(=O)c1ccc(NS(=O)(=O)/C=C/c2ccccc2)cc1 | -0.0855
Cc1ccc2oc(=O)c3cnn(CC(=O)N4CCN(c5ccccn5)CC4)c3c2c1 | 7.39 (active)
COc1cc(C(=O)Nc2oc(-c3ccccc3)c(-c3ccccc3)c2C#N)cc(OC)c1OC | 3.33 (active)
Cn1c(=O)c2c(nc(SCC(=O)Nc3ccccc3N3CCCCC3)n2C)n(C)c1=O | 6.49 (active)
COc1ccccc1CNC(=O)C1CCCN(S(=O)(=O)c2cccc3cccnc23)C1 (centres undefined) | 0.00364
CCSc1nc(C)nc2c1oc1ccccc12 | 0.362
Cc1cccc(C)c1NC(=O)N1CC=C(n2c(=O)[nH]c3ccccc32)CC1 | 1.14
COc1ccccc1NC1=NC2(CCCC2)N=C(N)N1 | 0.458
CCc1ccc2oc(-c3ccc(N)cc3)nc2c1 | 0.427
CCN(CC)c1ccc2cc(C(=O)O)c(=O)oc2c1 | 17.2 (active)
O=S(=O)(Nc1ccc2nc(-c3ccco3)[nH]c2c1)c1ccccc1 | -0.0329
COc1ccc(Nc2oc(-c3ccccc3Cl)nc2C#N)cc1 | 37.2 (active)
Cc1nn2c(c1-c1ccccc1)N=C(c1ccco1)CC2c1ccccc1 (centres undefined) | 5.88 (active)
CC(=O)c1ccc(-n2nnnc2SCC(=O)N2CCN(C(=O)c3ccco3)CC2)cc1 | 0.19
C/C(Cl)=C\Cn1c(Nc2cccc(C)c2)nc2c1c(=O)n(C)c(=O)n2C | 0.177
O=C(COc1cccc(-n2cnnn2)c1)NCCC1=CCCCC1 | -0.532
COC(=O)Cn1cc(C(=O)c2cccs2)c2ccccc21 | -0.298
COc1c(F)c(F)c(-c2csc(N)n2)c(F)c1F | -0.0216

Structure (SMILES) | B-score
CSCCC(NC(=O)C1CCC(C)CC1)C(=O)NCc1ccco1 (centres undefined) | -0.577
C/C(=C(\C#N)C(=O)NCCCN1CCOCC1)N(C)C | 0.122
CSc1ccc(Cl)c(C(=O)OCC(=O)N2CC(C)OC(C)C2)c1 (centres undefined) | -0.691
COCCn1c(-c2ccc(OC)c(OC)c2)nc2ccccc21 | 0.157
Cc1cc(C)c2cc(CN(Cc3cccs3)Cc3nnnn3CC3CCCO3)c(=O)[nH]c2c1 (centres undefined) | -0.2
COCCOC(=O)C1=C(C)NC(=O)CC1c1cc2c(cc1Br)OCO2 (centres undefined) | 0.114
CCOc1cccc(=O)c2c(C)n(CC3CCCO3)c(C)c12 (centres undefined) | -0.504
COc1ccc(-c2c3c(=O)n(C)c(=O)n(C)c3cn2NC(C)=O)cc1 | 0.218
O=C1c2ccccc2C(Nc2ccc3c(c2)OCCO3)N1Cc1ccco1 (centres undefined) | 0.847
COc1ccc(S(=O)(=O)N2CCC(C(=O)N3CCc4ccccc4C3)CC2)cc1OC | 0.201
COc1ccc2nc(N3CCCC(O)C3)c(C#N)cc2c1 (centres undefined) | 15 (active)
Cn1c(=NC(=O)CSCC(=O)N2CCCCC2)sc2ccccc21 | -0.071
CCOC(=O)[C@H]1CCC[C@@H](NS(=O)(=O)c2ccc(NC(C)=O)cc2)C1 | -0.507
CCOC(=O)N1CC=C2C(C#N)=C(N)C(C#N)(C#N)[C@H](c3cccs3)[C@H]2C1 | 3.8
CCC(C)(C)NC(=O)C(c1cccn1C)N(Cc1ccc(C)cc1)C(=O)Cn1nnc2ccccc21 (centres undefined) | -0.864
Cc1nnc(SCC(=O)NCc2cccs2)[nH]c1=O | 0.134
Cn1c(=O)[nH]c(=O)c2c1nc(NCCCn1ccnc1)n2Cc1cccc(Br)c1 | 0.757
Cc1ccc2oc(=O)c3cnn(CC(=O)N4CCCCCC4)c3c2c1 | 0.0625
Cc1cc(NC(=O)COC(=O)c2ccc(F)c(S(=O)(=O)N3CCOCC3)c2)no1 | 0.164
CCOC(=O)CSC1=C(C#N)C(c2ccco2)C(C(=O)OCc2ccccc2)=C(C)N1 (centres undefined) | -0.00433
